Screens from PubChem.
Sampled rows, rich in hits. Any-hit rate of the full collection: about 8%.
MARV entry inh: qHTS for inhibitors of binding or entry into cells for Marburg Virus; Marburg virus pseudotyped entry inhibition, cell reporter; Potency, µM (highest dose often 37.8 µM), most hits filed as inhibitors; actives 1.8% (n = 300,000); calls by dose curve; tested in HEK293 cells
Lassa entry inh: qHTS for Inhibitors of binding or entry into cells for Lassa Virus; Lassa virus pseudotype entry inhibition, cell reporter; Potency, µM (top dose mostly 37.9 µM), most hits filed as inhibitors; actives 1.2% (n = 300,000); calls by dose curve; tested in HEK293 cells; further: nearly all actives have a fitted effect of over 50% in size
FMDV antiviral: High Throughput Screening for Foot and Mouth Disease Virus Antivirals. FMDV antiviral cell-based qHTS. Potency, µM (highest dose often 57.9 µM), actives largely listed as inhibitors. actives 1.2% (n = 410,000). AID 1159524, 2015; calls by dose curve; tested in HEK293T cells; further: read-out not given here; nearly all actives have a fitted effect of over 45% in size
HCV inhibitor: qHTS Assay for Inhibitors of Hepatitis C Virus (HCV) | Huh7.5.1 HCVcc-Cre infection, luciferase reporter, 44 h | actives 3.4% (n = 340,000) | Potency, µM (highest dose often 41.8 µM), usual class: inhibitors | AID 651820, 2012; active means well fitted inhibition curve with a large enough effect; inconclusive means small, poorly fitted or top-dose-only effect, or another doubt; inactive means no such curve, though single readings can be large or run the other way
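A cell-based infection assay in which seeded cells (1,000 per well) receive test compound after 4 h, are inoculated with HCVcc-Cre at approximately 0.5 moi, and are incubated 44 h before luminescence detection.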
SARS PLpro yeast: qHTS of Yeast-based Assay for SARS-CoV PLP; actives 0.19% (n = 330,000); S. cerevisiae expressing SARS-CoV PLpro, growth rescue; Potency, µM (top dose mostly 32.9 µM), hits mostly activators; calls by dose curve; further: nearly all actives have a fitted effect of over 55% in size
HCMV antiviral: qHTS Assay for inhibitors of the human cytomegalovirus (HCMV); actives 4.5% (n = 410,000); activity change, negative = inhibition, % at 57.5 µM; HFF cells, HCMV-luciferase reporter, 72 h; hits give low values; AID 1259415, 2018; in the data active means activity change below about -60%; inconclusive means no clear call, values can overlap the other calls; inactive means above about -39%
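Screen run at 2 compound doses on HFFs infected with reporter HCMV, MOI 1 PFU/cell. Luciferase activity from cell lysates at 72 h post infection gave inhibition relative to buffer-only and Salinomycin wells.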
Each line names hits and unclear results; the compound was inactive in the other large screens.

Cc1cc(CNC(=O)COc2ccccc2)c2ccccc2n1	MARV entry inh inconclusive, Lassa entry inh inconclusive
CC(C)N(c1ccccc1)c1ccc(NC(=O)CCl)cc1	FMDV antiviral 40µM, HCV inhibitor inconclusive, HCMV antiviral -61 (no result: MARV entry inh, Lassa entry inh)
COc1ccc(Cn2c(=O)c3cccnc3n(CC(=O)Nc3c(C)cc(C)cc3C)c2=O)cc1	none (no result: Lassa entry inh, HCV inhibitor, SARS PLpro yeast)
CC(C)CCNC(=O)CN1C(=O)CSc2ccc(S(=O)(=O)N3CCC(C)CC3)cc21	none (no result: MARV entry inh, HCV inhibitor, SARS PLpro yeast)
COc1ccc(C(=O)NCCc2sc(-c3cccc(F)c3)nc2C)cc1	none (no result: MARV entry inh, HCV inhibitor, SARS PLpro yeast)
COc1ccc(CN2CCN(C(=O)Cn3nc(C)n4cccc4c3=O)CC2)c(OC)c1OC	none
O=C(N/N=C/c1cn(-c2ccccc2)nc1-c1ccc(F)cc1)c1ccc2c(c1)OCO2	MARV entry inh inconclusive, HCV inhibitor inconclusive
N#Cc1cccc(N=Cc2c(O)ccc3ccccc23)c1	HCMV antiviral -61.1
Cc1cccc2cc3c(N)c(C(=O)N4CCOCC4)sc3nc12	MARV entry inh inconclusive, Lassa entry inh 11.2µM, HCV inhibitor inconclusive, SARS PLpro yeast inconclusive
CN(C)CC/C=C1/c2cc(F)ccc2Sc2ccc(Cl)cc21	MARV entry inh inconclusive, Lassa entry inh inconclusive, HCV inhibitor inconclusive (no result: SARS PLpro yeast)
Cc1ccc(Cl)cc1N1CCN(C(=O)C2CCN(S(=O)(=O)c3ccc4c(c3)oc(=O)n4C)CC2)CC1	FMDV antiviral inconclusive, HCMV antiviral active (no result: MARV entry inh, HCV inhibitor, SARS PLpro yeast)
CC1CCN(S(=O)(=O)c2ccc3c(c2)N(CC(=O)NCc2ccccc2)C(=O)CO3)CC1	FMDV antiviral inconclusive (no result: HCV inhibitor, SARS PLpro yeast)
COCc1c(C(=O)NC2CCCCC2)cnn1-c1nccc(-c2cc(C)sc2C)n1	none (no result: MARV entry inh, Lassa entry inh, HCV inhibitor, SARS PLpro yeast, HCMV antiviral)
CCc1ccc(NC(=O)CN2CCCN(Cc3cccc(Cl)c3)S2(=O)=O)cc1	Lassa entry inh inconclusive, HCMV antiviral active (no result: MARV entry inh, HCV inhibitor, SARS PLpro yeast)
O=C(/C=C/c1cccs1)c1ccc(NC(=O)c2cccc(Br)c2)cc1	HCV inhibitor 6.3µM
COc1ccc(CCN2CCCn3c2nc2c3c(=O)n(CC(C)C)c(=O)n2C)cc1OC	FMDV antiviral inconclusive, HCV inhibitor 10µM (no result: MARV entry inh, Lassa entry inh)
CC1(C)N=C(SCC(=O)Nc2ccc(Cl)cc2)C(c2ccccc2)=N1	MARV entry inh inconclusive, HCV inhibitor inconclusive, HCMV antiviral -80.3
CCc1nc2ccc(C(=O)NCCc3ccc(OC)c(OC)c3)cc2nc1CC	FMDV antiviral inconclusive, HCV inhibitor inconclusive (no result: MARV entry inh)
Cc1onc(-c2ccccc2)c1C(=O)OCC(=O)Nc1ccc(OC(F)(F)F)cc1	FMDV antiviral inconclusive, HCV inhibitor 11µM (no result: MARV entry inh, Lassa entry inh)
CC(=O)NC(c1ccccc1)c1cc(Cl)c2cccnc2c1O (stereo not given)	MARV entry inh 13µM, Lassa entry inh inconclusive, HCV inhibitor 10µM, SARS PLpro yeast inconclusive, HCMV antiviral -95
CC(=O)Nc1cccc(C(=O)/C=C/c2ccc(C)cc2)c1	MARV entry inh inconclusive, Lassa entry inh inconclusive, FMDV antiviral inconclusive, HCV inhibitor 13µM
CCC(=O)N1CC2(C1)CN(C(=O)c1ccccn1)[C@H](CO)c1c2c2ccc(OC)cc2n1C	none (no result: MARV entry inh, Lassa entry inh, FMDV antiviral, HCV inhibitor, SARS PLpro yeast)
CC(C)Cn1c(SCC(=O)N2CC(=O)Nc3ccccc32)nc2ccccc21	MARV entry inh inconclusive
CC(C)CNC(=O)C1(C)CCCN1Cc1ccc(S(C)(=O)=O)cc1 (stereo not given)	HCMV antiviral -102 (no result: MARV entry inh, Lassa entry inh, HCV inhibitor, SARS PLpro yeast)
CCOc1ccc(NC(=O)CSC2=Nc3ccccc3C3=NC(CC(=O)NCc4ccccc4OC)C(=O)N23)cc1 (stereo not given)	Lassa entry inh inconclusive (no result: MARV entry inh, HCV inhibitor, SARS PLpro yeast)
COCCn1c(/C=C/c2ccccc2)nc2ccccc21	MARV entry inh 10µM, Lassa entry inh inconclusive
O=C1OCCC1Sc1nnnn1-c1ccccc1 (stereo not given)	Lassa entry inh inconclusive
Oc1ccc(Cl)cc1Cc1ccccc1	none (no result: MARV entry inh, Lassa entry inh, SARS PLpro yeast)
Cc1nc2ccccc2c(=O)n1N(c1ccccc1)c1ccccc1	HCV inhibitor inconclusive, HCMV antiviral -68 (no result: MARV entry inh, Lassa entry inh)
COc1ccccc1/C=C/C(=O)c1c2c(c(C)[nH]c1=O)CCCC2	MARV entry inh 21µM, FMDV antiviral inconclusive, HCMV antiviral -109 (no result: HCV inhibitor)
COc1ccc(CNC(=O)Cc2c(C)c3cc4c(C)coc4c(C)c3oc2=O)cc1	MARV entry inh inconclusive (no result: HCV inhibitor, SARS PLpro yeast)
COCCNCCCCOc1c(Cl)cc(C)cc1Br	MARV entry inh inconclusive, HCV inhibitor 11µM
CCOc1ccc2nc(N/C(N)=N/C(=S)Nc3ccc(OC)cc3)nc(C)c2c1	HCV inhibitor inconclusive (no result: MARV entry inh, Lassa entry inh)
Cc1ccc(C(=O)OCC(=O)c2c[nH]c3ccccc23)cc1S(=O)(=O)N1CCCCC1	MARV entry inh inconclusive, Lassa entry inh inconclusive, HCV inhibitor 32µM
COc1ccc(CCNC(=O)c2ccc3c(c2)ncn3-c2ccc(C(C)C)cc2)cc1OC	Lassa entry inh inconclusive (no result: MARV entry inh, HCV inhibitor, SARS PLpro yeast)
O=C(CSCc1cccc(CSCC(=O)Nc2ccc3ccccc3c2)n1)Nc1ccc2ccccc2c1	MARV entry inh inconclusive, HCV inhibitor 10µM, HCMV antiviral -82
N#Cc1c(-c2ccc(F)cc2)nc2n(c1=O)CCS2	HCV inhibitor 22µM
COCC(C)n1c(SCC(=O)N2CC(=O)Nc3ccccc32)nc2ccccc2c1=O (stereo not given)	none (no result: MARV entry inh, Lassa entry inh)
CCc1cccc(NC(=O)c2c(N3CCCC3=O)c3cc(C)ccc3n2C)c1	FMDV antiviral inconclusive (no result: MARV entry inh, HCV inhibitor, SARS PLpro yeast)
COc1ccc(NC(=O)CCCN2C(=O)/C(=C\c3ccco3)SC2=S)cc1	Lassa entry inh inconclusive, FMDV antiviral inconclusive, HCV inhibitor inconclusive, HCMV antiviral -101
NS(=O)(=O)c1ccc(CCNC(=O)CNCCc2ccc(C(F)(F)F)cc2)cc1	FMDV antiviral inconclusive, HCV inhibitor inconclusive, HCMV antiviral -61 (no result: MARV entry inh, Lassa entry inh)
COC(=O)CSc1nc2cc(Cl)ccc2c(=O)n1C1CCCC1	none
COC(=O)C1=C(C)C(=O)[C@]2(O)c3ccccc3N(C)[C@]12C	none (no result: Lassa entry inh, FMDV antiviral, HCV inhibitor, SARS PLpro yeast, HCMV antiviral)
CCNc1nc(NCC)nc(SCCOc2ccc(C)cc2)n1	MARV entry inh 15.8µM, Lassa entry inh inconclusive, FMDV antiviral inconclusive, HCV inhibitor inconclusive
O=C(CSc1nnc(CNC(=O)c2cccc(F)c2)n1-c1ccccc1)Nc1ccccc1F	MARV entry inh inconclusive (no result: HCV inhibitor, SARS PLpro yeast)
COc1cccc(C(c2sc3nc(-c4ccco4)nn3c2O)N2CCC(C)CC2)c1 (stereo not given)	none (no result: MARV entry inh, HCV inhibitor, SARS PLpro yeast)
CC(=O)O[C@H]1[C@@H](O)[C@H](O)[C@H](Oc2c(O)c(C)c3c4c2[C@@H](C)CC[C@@H]4[C@@H](C)C[C@H]3C=C(C)C)O[C@H]1C	HCV inhibitor inconclusive, HCMV antiviral -96.9 (no result: MARV entry inh, Lassa entry inh)
CCN(CC)CCNC(=O)c1cc(Cl)c(N)cc1OC	MARV entry inh inconclusive, Lassa entry inh inconclusive
CN(C)c1ccc(CN(C(=O)c2ccc(Cl)c([N+](=O)[O-])c2)C2CCS(=O)(=O)C2)cc1 (stereo not given)	MARV entry inh 11µM, Lassa entry inh inconclusive, HCV inhibitor inconclusive
CCCn1cc(S(=O)(=O)c2cccc(Cl)c2)c(=O)c2cc(F)c(N3CCOCC3)cc21	HCMV antiviral inconclusive (no result: MARV entry inh, HCV inhibitor, SARS PLpro yeast)
COc1cc(OC)c(NC(=O)c2cc(C(C)=O)n3ccccc23)cc1Cl	Lassa entry inh inconclusive (no result: MARV entry inh, HCV inhibitor, SARS PLpro yeast)
CN(Cc1ccco1)c1ccnc(-c2ccoc2)n1	none (no result: MARV entry inh, Lassa entry inh, HCV inhibitor, SARS PLpro yeast, HCMV antiviral)
O=C(NCc1ccccc1)C1CCN(S(=O)(=O)c2ccc(N3CCCC3=O)cc2)CC1	MARV entry inh inconclusive, Lassa entry inh inconclusive, HCV inhibitor inconclusive
O=C(Nc1nc(-c2ccc3c(c2)OCCO3)cs1)c1ccc(S(=O)(=O)N2CCCCC2)cc1	MARV entry inh inconclusive, Lassa entry inh inconclusive, HCV inhibitor inconclusive, HCMV antiviral -100 (no result: FMDV antiviral)
CCc1cc2c(nc1CC)CCN(CCC(C)=NOC[C@@H](C)[C@H](OCc1ccccc1)C(C)C)C2	none (no result: Lassa entry inh, FMDV antiviral, HCV inhibitor, SARS PLpro yeast, HCMV antiviral)
O=C(NCc1ccc(Cl)cc1)C1CCN(S(=O)(=O)c2ccc(N3CCCC3=O)cc2)CC1	FMDV antiviral inconclusive, HCV inhibitor 11.2µM, SARS PLpro yeast inconclusive, HCMV antiviral inconclusive (no result: MARV entry inh, Lassa entry inh)
